Measured values as given in ChEMBL document CHEMBL1157539, “Thousands of chemical starting points for antimalarial lead identification” (Nature, 2010).

What was measured:
Assay type in all cases: functional
Plasmodium falciparum [1] = experiment: GSK_TCMDC: Inhibition of Plasmodium falciparum 3D7 in whole red blood cells, using parasite LDH activity as an index of growth. Test compounds present at 2uM
Plasmodium falciparum [2] = experiment: GSK_TCMDC: Inhibition of Plasmodium falciparum Dd2 in whole red blood cells, using parasite LDH activity as an index of growth. Test compounds present at 2uM
HepG2 = experiment: GSK_TCMDC: Percent inhibition of human HepG2 cell line. Test compounds present at 10uM.

Cc1cc(NC(=O)Nc2ccc(N(C)C)cc2)c2cc(Cl)ccc2n1.Cl
Inhibition (Plasmodium falciparum [1]): 100%
Inhibition (Plasmodium falciparum [2]): 50%
Inhibition (HepG2): 0%

Cc1cc(NCC2CCN(CC3CCCCC3)C2)nc(Nc2ccc(Cl)cc2)n1 (configuration not stated)
Inhibition (Plasmodium falciparum [1]): 100%
Inhibition (Plasmodium falciparum [2]): 74%
Inhibition (HepG2): 2%

Fc1ccccc1C=NN=c1cc[nH]c2ccccc12
Inhibition (Plasmodium falciparum [1]): 94%
Inhibition (Plasmodium falciparum [2]): 26%
Inhibition (HepG2): 8%

Cc1ccc2nc(-c3ccc(C(=O)NC4CCN(Cc5ccccc5)CC4)cc3)[nH]c2c1C
Inhibition (Plasmodium falciparum [1]): 100%
Inhibition (Plasmodium falciparum [2]): 46%
Inhibition (HepG2): 22%
